Assay results reported in PubChem BioAssay AID1851 (National Center for Advancing Translational Sciences (NCATS), 2009).
“And” between values parts separate entries of the source, which are not always exact repeats. Equal values may be shown once. Hit rate of the full screen: of about 16,000 compounds, about 5,700 (36%) were called active. Another 24% or so got no clear call; they are omitted. The call rests on the fitted dose curve; in most records, active means well fitted curve in the direction sought with a large enough effect; inconclusive means small, poorly fitted or top-dose-only effect, or effect the other way; inactive means no such curve, though single readings can be large or run the other way. This is one part of the list. Numbered stars: 1 amine (or outer) side, 2 acyl side, 3 side chain; on linkers, the order of the positions; unused ones are H or OH. Bridge positions count the residues as written; N and C are the ends. Square brackets hold non-standard residues; d marks the D form. Peptide text beside a SMILES is read from it. I, II: the chains in the order shown. Actinocin(9to1) = Cc1c2oc3c(C)ccc(C(=O)[*:1])c3nc-2c(C(=O)[*:2])c(N)c1=O; aThr = C[C@H](O)[C@H](N)C(=O)O; NMeV = CN[C@H](C(=O)O)C(C)C; Sar = CNCC(=O)O

These molecules were tested against Cytochrome P450 1A2 (Homo sapiens) (UniProt P05177) (assay: Cytochrome panel assay with activity outcomes). Conditions: recombinant CYP, pro-luciferin dealkylation, luminescence, p450-cyp1a2; series mostly up to 57.1 µM; activity, negative = inhibition: at the top concentration.
On the % scale 0 is the no-effect control and ±100 the full control effect.

Cytochrome P450 1A2 (Homo sapiens), sequence (P05177 whole entry, looked up): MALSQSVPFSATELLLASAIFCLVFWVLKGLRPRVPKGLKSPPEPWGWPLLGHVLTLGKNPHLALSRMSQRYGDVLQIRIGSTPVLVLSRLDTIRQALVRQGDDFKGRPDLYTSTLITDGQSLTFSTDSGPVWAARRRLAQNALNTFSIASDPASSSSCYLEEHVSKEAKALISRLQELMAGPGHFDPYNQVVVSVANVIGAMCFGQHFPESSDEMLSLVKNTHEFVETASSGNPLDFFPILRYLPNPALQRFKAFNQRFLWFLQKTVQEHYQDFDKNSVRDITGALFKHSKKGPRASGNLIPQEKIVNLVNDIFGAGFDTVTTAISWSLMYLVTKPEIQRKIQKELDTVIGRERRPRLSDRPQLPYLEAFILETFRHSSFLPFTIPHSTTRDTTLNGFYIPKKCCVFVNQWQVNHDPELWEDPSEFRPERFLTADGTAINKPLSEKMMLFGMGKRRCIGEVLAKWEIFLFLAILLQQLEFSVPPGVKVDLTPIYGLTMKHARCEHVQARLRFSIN

AC50, active:
Cc1cc(C)c(/C=C2/C(=O)Nc3ccccc32)[nH]1 0.794 µM
C=CCSc1nnc(-c2cc3c(-c4ccccc4)nn(C)c3s2)n1C 0.282 µM
Cc1ccc(C(=O)/C=C2\NCC(C)NC2=O)cc1 (configuration not stated) 15.8 µM
N#Cc1c(NC(=O)C2CC(c3ccccc3Cl)=NO2)sc2c1CCC2 (configuration not stated) 3.55 µM
CN1CCN(c2ncc3nc(CCc4ccccc4)c(=O)n(Cc4cccs4)c3n2)CC1 15.8 µM
COc1ncc2nc(-c3cccs3)c(=O)n(-c3ccccc3)c2n1 2 µM
CN(C)c1ncc2nc(-c3ccccc3)c(=O)n(CCC#N)c2n1 1.58 µM
O=[N+]([O-])c1ccc(/C=N/N/C(=N/c2ccccn2)c2ccccn2)cc1 12.6 µM
CCOC(=O)c1nc2sc(C)c(C)c2c(=O)[nH]1 14.1 µM
CCCC/C=C/C(NC(=O)c1cccs1)c1ccccc1 (configuration not stated) 1.58 µM
C[N+](C)(C)c1cc2c(nn1)Nc1ccccc1S2 2 µM
CSc1ccc(C#N)cc1NC(=O)c1cccc(Cl)c1 6.31 µM
Cc1cccc(CNc2ncnc3ccc(-c4c(C)noc4C)cc23)c1 5.01 µM
COCCCNCCCCOc1c(Cl)cc(C)cc1Br 0.562 µM
COc1ccc(NC(=O)c2ccc3c(=O)n(Cc4ccco4)c(=S)[nH]c3c2)c(OC)c1 0.794 µM
O=c1cnc2cnc(Oc3ccccc3)nc2n1CCc1ccccc1 3.16 µM
S=C1N(c2ccccc2)C(c2ccc(Cl)cc2)N2CCCN12 (configuration not stated) 4.47 µM
COC(=O)c1c(C)[nH]c(O)c1C=Nc1ccc(C(C)C)cc1 5.62 µM
O=S1(=O)C=C(Oc2ccc3ccccc3c2)c2ccccc21 1.26 µM
Cc1ccc(OCCCC(=O)Nc2ccccc2C(F)(F)F)cc1 4.47 µM
COCCn1c(=O)c(-c2ccccc2)nc2cnc(Oc3ccccc3)nc21 1.58 µM
CN1CCC(=NNC(=O)CSCc2ccccc2)CC1 14.1 µM
O=C(N/N=C/c1cccc(F)c1)c1csc2c1CCCC2 4.47 µM
CCNc1ncc2nc(-c3ccc(Cl)cc3)c(=O)n(C3CC3)c2n1 0.501 µM
O=C(N/N=C/c1ccncc1)c1cc2c(ccc3ccccc32)o1 0.355 µM
O=C(NN=C1c2ccccc2-c2ccccc21)c1ccccn1 0.501 µM
COc1ccccc1CNc1cc(-c2ccccc2C)ncn1 5.01 µM
COc1ccc(C(=O)n2c(SC)nc3cc4c(cc32)OCCO4)cc1 3.16 µM
CN(C)c1ncc2nc(-c3ccc(F)cc3)c(=O)n(C3CC3)c2n1 1.58 µM
O=c1c(-c2ccccc2)nc2cnc(N3CCOCC3)nc2n1C[C@H]1CCCO1 3.16 µM
CCn1c(SCC(=O)NC2CCCCC2)nc2c(c1=O)SC(C)C2 (configuration not stated) 14.1 µM

activity, negative = inhibition, inactive:
CCOc1cc(C2CC(=O)c3c(ccc4ccccc34)N2)ccc1O (configuration not stated) -10.8%
CC(C)CO/N=C1/C[C@@H](O)[C@@H](O)[C@@H]2[C@H]3C(=O)N(c4ccc(F)cc4F)C(=O)[C@@H]3CC[C@H]12 0.352% [at 11.4 µM]
Cc1c2oc3c(C)ccc(C(=O)N[C@@H]4C(=O)N[C@@H](C(C)C)C(=O)N5CCC[C@@H]5C(=O)N(C)CC(=O)N(C)[C@@H](C(C)C)C(=O)O[C@H]4C)c3nc-2c(C(=O)N[C@@H]2C(=O)N[C@@H](C(C)C)C(=O)N3CCC[C@@H]3C(=O)N(C)CC(=O)N(C)[C@@H](C(C)C)C(=O)O[C@H]2C)c(N)c1=O (I: [aThr]V[dP][Sar][NMeV] / II: [aThr]V[dP][Sar][NMeV]; ester I:1-I:C, II:1-II:C; linker I:N-II:N via Actinocin(9to1)) -34.7%
CCOc1ccc(N2C(=O)CN=C2Nc2ccccc2Cl)cc1 -17.1%
Cc1ccc(C)c(S(=O)(=O)N2CCC(c3nc4c(nnn4Cc4ccc(F)cc4)c(=O)[nH]3)CC2)c1 -22.9%
COc1ccccc1CN1CCCC2(CCN(C(=O)c3c(C)noc3C)CC2)C1 -1.37%
Cc1cc(N(CN2CCCC2=O)C(=O)c2ccc(F)cc2)no1 -6.57%
CN1CCc2c(sc3c2c(=O)n(-c2ccccc2)c2nncn32)C1 -17.6%
O=C(O)c1ccccc1CN1CCC[C@@H](C(=O)O)C1 -5.22% [at 11.4 µM]
CN1CCN(NC(=O)CN2C(=O)/C(=C/c3c(Cl)cccc3Cl)SC2=S)CC1 -7.84%
COC(=O)C/C=C\[C@@H](C)[C@@H](/C=N\O[C@@H](C)CN1CCCCc2nc(C)c(C)cc21)NS(=O)(=O)c1ccc(C)cc1 -4.63% [at 11.4 µM]
CO[C@H]1COC(=O)C/C=C\[C@H](C)[C@@H](NS(=O)(=O)c2ccc(C)cc2)COC(=O)CCC[C@@H]1C 1.16% [at 11.4 µM]
CC(=O)NC(C)C(c1cccs1)N1CCN(c2ccccc2)CC1 (configuration not stated) 5.22%
CC(C)(N=NC(C)(C)C(=N)N)C(=N)N -4.86% [at 11.4 µM]
c1ccc(C2CCC(N3CCC(N4CCCCC4)CC3)CC2)cc1 (configuration not stated) -5.53%
CCCc1cc(=O)oc2cc(OCC(=O)N3CCc4ccccc43)ccc12 -18.1%
Nc1ncnc2c([C@@H]3O[C@@H](CO)[C@H](O)[C@@H]3O)nsc12 -16.8% [at 2.29 µM]
COC(=O)C/C=C\[C@@H](C)[C@@H](/C=N\O[C@@H](C)c1cn([C@H](CO)Cc2ccccc2)nn1)OC -11.5% [at 11.4 µM] and 12.6% [at 11.4 µM]
CCN(CC)CCNC(=O)Cn1nc(-c2ccc(C)cc2)ccc1=O -5.38%
COc1ccc(C2Nc3ccccc3C(=O)N2Cc2ccco2)cc1COc1ccc([N+](=O)[O-])cc1 (configuration not stated) -16.8%
COc1ccc(-n2c(C)n[nH]c2=O)cc1 -1.01%
Cc1cc(C)cc(N(C(=O)C2CCCC2)C2C=CS(=O)(=O)C2)c1 (configuration not stated) 21.4%
CCc1cc[n+](-c2nc3ccccc3nc2C(=C=[N-])C#N)cc1 -14%
Fc1ccc(CN(C2=NCCN2)c2c(Cl)cccc2Cl)cc1 6.63%
COCCCNC(=O)C1CC(=O)N(Cc2ccc(OC)cc2)C1 (configuration not stated) -4.01%
Cc1ccc(S(=O)(=O)/C(C#N)=C/c2c(N3CC(C)OC(C)C3)nc3ccccn3c2=O)cc1 (configuration not stated) -4.89%
